Screening results (PubChem)
Hits are enriched below; roughly 2.6% of the tested compounds scored in any of these assays.
ABCB6 inh MLPCN – blocks the human ABCB6 transporter | Q9NP58 | fluorescence ratio to DMSO, % at 10 µM | K562-ABCB6 porphyrin accumulation, flow cytometry, 1 h; stronger effect = lower value | 360,000 tested, 0.19% active;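 active = fluorescence ratio to DMSO below 75%, the collection mean minus 3 SD; inconclusive = too few cells collected in the well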;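 also: signal is porphyrin accumulated inside mitochondria; 100% equals median channel fluorescence of DMSO control wells; lower ratio means ABCB6 inhibition with less porphyrin fluorescence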
Target sequence (Q9NP58 whole entry, looked up): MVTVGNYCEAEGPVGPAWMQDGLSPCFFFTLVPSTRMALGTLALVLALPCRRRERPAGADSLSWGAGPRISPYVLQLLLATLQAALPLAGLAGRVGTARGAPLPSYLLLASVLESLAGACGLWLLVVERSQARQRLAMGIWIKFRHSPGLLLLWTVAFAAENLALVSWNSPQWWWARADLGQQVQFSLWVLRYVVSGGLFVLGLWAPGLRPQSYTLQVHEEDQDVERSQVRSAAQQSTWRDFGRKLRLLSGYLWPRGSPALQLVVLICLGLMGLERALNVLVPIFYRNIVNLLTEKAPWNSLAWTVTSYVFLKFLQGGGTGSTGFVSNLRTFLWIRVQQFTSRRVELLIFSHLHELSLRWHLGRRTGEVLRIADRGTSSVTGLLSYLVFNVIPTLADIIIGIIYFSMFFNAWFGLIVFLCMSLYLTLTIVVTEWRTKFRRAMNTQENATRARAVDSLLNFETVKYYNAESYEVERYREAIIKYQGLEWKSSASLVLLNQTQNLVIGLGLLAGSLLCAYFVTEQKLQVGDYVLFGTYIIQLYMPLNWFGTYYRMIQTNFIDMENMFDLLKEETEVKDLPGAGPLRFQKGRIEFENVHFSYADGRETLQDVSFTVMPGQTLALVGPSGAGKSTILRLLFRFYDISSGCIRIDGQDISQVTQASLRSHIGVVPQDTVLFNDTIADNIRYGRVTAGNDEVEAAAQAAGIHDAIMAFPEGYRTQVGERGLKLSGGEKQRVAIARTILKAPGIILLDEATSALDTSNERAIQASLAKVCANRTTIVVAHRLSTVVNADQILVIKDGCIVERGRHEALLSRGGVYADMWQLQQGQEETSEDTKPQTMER
eIF4H FP inh – inhibitors of RNA binding by human eIF4H | eIF4H fluorescence polarization binding assay | inhibition, % at 35 µM | 290,000 tested, 0.94% active;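 also: calls also rest on retests at 20 µM and on dose response follow-up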
AI-2 QS mod – modulators of Vibrio harveyi AI-2 quorum sensing system; Vibrio harveyi JMH597 AI-2 luminescence/OD600 ratio, 9 h; stronger effect = lower value; strain lacks LuxN and CqsS sensors; 0 = neutral-control median; activity change, % at 7.5 µM; 300,000 tested, 0.4% active; AID 2094; in the data active = activity change below about -75%, passing the limit was not always enough; inconclusive = no clear call, values can overlap the other calls;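 also: luminescence divided by OD600 gain over 9 h not by final OD600 alone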
PABP polyA inh – blocks human PABP binding to poly(A) RNA. calls only at 35 µM. fluorescence polarization. P11940. AID 2014. 290,000 tested, 1% active;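 also: calls also rest on retests at 20 µM and on dose response follow-up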
PHOSPHO1 inh – blocks human PHOSPHO1 phosphatase activity | Q8TCT1 | recombinant PHOSPHO1, absorbance phosphatase assay | inhibition, % at 13.3 µM | 290,000 tested, 1.1% active | AID 1565; in the data active = inhibition above about 60%
PABP1 MLLE inh – inhibitors of microRNA-mediated deadenylation, human PABP1 MLLE binding | GST-MLLE / FITC-PAM2 fluorescence polarization | inhibition, % at 20 µM | 360,000 tested, 0.36% active | AID 588489; in the data active = inhibition above about 35%, passing the limit was not always enough;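 also: plate controls were DMSO wells with GST-MLLE for no effect and wells lacking GST-MLLE protein for full effect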
* = called active by the depositor; i = inactive; ? = inconclusive; · = no result shown; + = active, no number. Unless noted, no rule for the calls is given here.

SMILES	ABCB6 inh MLPCN	eIF4H FP inh	AI-2 QS mod	PABP polyA inh	PHOSPHO1 inh	PABP1 MLLE inh
O=C(Cc1cccs1)NNC(=S)NC(=O)c1ccco1	95	22	-84*	i	36	16
Cc1cccc(C(O)c2ncc(-c3ccc(C(F)(F)F)cc3)[nH]2)c1C (stereo not given)	103	·	·	·	·	6
Cc1ccc(C)n1-c1nc(=S)[nH][nH]1	95	22	27	i	102*	45*
Cc1ccc(N=C2CSC(=O)N2)cc1	100	-11	16	i	16	-5
Cc1c(C(=O)NCc2ccc3c(c2)cc(C)n3C)cccc1[N+](=O)[O-]	101	19	5	i	1	48*
C=CCc1cccc(C=Nc2cc(Br)ccc2O)c1O	91	78*	12	i	1	2
COc1ccc(NC(=O)N(C)C[C@H]2OCc3cnnn3CCCC(=O)N([C@@H](C)CO)C[C@H]2C)cc1	97	·	·	·	·	-46
CSc1ccc(C(O)c2ncc(-c3cccc(F)c3)[nH]2)cc1 (stereo not given)	96	·	·	·	·	-14
O=S(=O)(c1ccc(=S)[nH]c1)N1CCCCCC1	91	·	·	·	·	33
Cc1cc(=O)oc2cc(NC(=O)COc3cccc(C(F)(F)F)c3)ccc12	90	·	·	·	·	-21
COc1ccc(Cc2c(-c3ccc(F)cc3)nc3c(C)cc(Br)cn23)c(C)c1	101	·	·	·	·	-29
CCCS(=O)(=O)NC(=O)C1(C)CCCN(C(=O)c2c(-c3ccccc3)noc2C)C1 (stereo not given)	102	·	·	·	·	-6
CCCn1c(=C(C#N)C#N)s/c(=C2\C=Cc3ccccc3N2CC)c1=O	95	2	·	i	6	40*
Clc1ccc(CSc2nnc(CNc3cccc(Cl)c3)o2)cc1	94	63*	-10	+	-15	-4
CCOC(=O)C1CCN(S(=O)(=O)c2ccc(Cl)cc2OC)CC1	98	1	1	i	-2	-7
CC(C)Cc1ccc(C(C)C(=O)Nc2nccs2)cc1 (stereo not given)	95	80*	17	+	23	-4
CCOC(=O)C1(C)CCCN(C(=O)c2c(-c3ccccc3)noc2C)C1 (stereo not given)	99	·	·	·	·	0
CCn1c(C)[n+](CCOC(C)=O)c2cc(Cl)c(Cl)cc21	100	0	14	+	17	-128
O=C(Nc1cc2cc([N+](=O)[O-])ccc2oc1=O)c1cccs1	·	-18	11	+	12	·
Cc1cccc2cc(CN(CCN3CCOCC3)C(=O)Nc3ccccc3F)c(=O)[nH]c12	103	81*	24	+	6	9
Clc1ccc(/C=N/N2CCCCC2)cc1	98	-13	11	i	65*	-11
Nc1[nH]c(C(=O)c2ccccc2)c(-c2ccccc2C(F)(F)F)c1C(=O)NCCc1c[nH]c2ccccc12	130	·	·	·	·	·
CC(C)C/C(O)=C/c1nc2cc(Cl)ccc2oc1=O	93	79*	6	+	10	13
O=C(O)c1cccc(-n2cccc2/C=C/[N+](=O)[O-])c1	98	94*	9	+	-17	25
CCCS(=O)(=O)NC(=O)C1(C)CCN(C(=O)c2cc(-c3cccs3)oc2C)C1 (stereo not given)	98	·	·	·	·	-5
SMILES	ABCB6 inh MLPCN	eIF4H FP inh	AI-2 QS mod	PABP polyA inh	PHOSPHO1 inh	PABP1 MLLE inh
COc1cccc(NC(=O)C2(C)CCN2C(=O)C2CCCCC2)c1 (stereo not given)	101	·	·	·	·	8
COc1ccc(N2C(=O)CC(Sc3nnc(-c4ccccc4)o3)C2=O)cc1 (stereo not given)	92	-5	53	i	56	-33
Clc1ccc(-c2nnc3sc(-c4ccc(Br)o4)nn23)cc1	104	-1	·	i	13	102
COc1ccc(S(=O)(=O)Nc2ccc3cn[nH]c3c2)cc1C	106	6	9	i	16	3
CC(=O)Nc1ccc(Sc2ncccc2C(=O)Nc2ccc(F)cc2)cn1	98	4	9	i	62*	-3
COC(=O)C1=C(C)N(Cc2ccccc2)C(=NCc2ccc(OC)cc2)N[C@H]1c1cccc(F)c1	104	1	16	+	-37	-115
CC1CCCN(C(=O)CN2CCC(c3nc4ccc(Cl)cc4[nH]3)CC2)C1 (stereo not given)	101	91*	10	+	34	5
COc1cccc(NC(=O)CN2C(=O)NC(C)(C3CC3)C2=O)c1 (stereo not given)	90	·	·	·	·	0
O=C(/C=C/c1ccco1)NC1=NCCS1	99	?	21	+	-13	35
CCN(CCNC(=O)CN(C)S(=O)(=O)c1cccc2nsnc12)c1ccccc1	101	-5	15	i	64*	1
CCNC(=O)c1cc2ccccc2o1	97	1	11	i	10	0
O=C(OCC(=O)N1CCN(c2ccccc2)CC1)c1cccc([N+](=O)[O-])c1	95	·	26	·	·	10
O=c1[nH]c(Nc2ccc(F)cc2)cc2ccccc12	106	21	30	+	0	2
CCOC(=O)CSc1ccc(S(=O)(=O)N2CCCCC2)cc1[N+](=O)[O-]	95	-1	31	i	-8	-1
S=c1[nH]nc(CCc2ccc(Cl)cc2)o1	97	3	27	i	21	-61
COc1ccc(CNC(=O)Nc2cccs2)cc1OC	104	12	28	i	-72	18
CC(C)=CCOc1ccc2c(C)c(CCC(=O)N3C[C@H]4C[C@@H](C3)c3cccc(=O)n3C4)c(=O)oc2c1C	98	·	·	·	·	-1
CC(C)CNC1=CC(=O)CC(c2ccco2)C1 (stereo not given)	98	108*	22	+	4	6
NC(c1csc(Nc2nncc3ccccc23)n1)C1CCCCC1 (stereo not given)	102	·	·	·	·	-24
COc1cccc(C(=O)NC2=NCCS2)c1OC	119	-9	18	i	48	40*
CC1=NN(c2ccc(C)c(C)c2)C(=O)/C1=C\C=C\c1ccc([N+](=O)[O-])o1	127	92*	29	i	-52	-66
CCOC(=O)c1cc2c(c(-c3cccc(-c4cc5ccccc5o4)c3)n1)[C@@H](CCO)N(S(=O)C(C)(C)C)C2 (stereo not given in full)	97	·	·	·	·	-23
COc1cccc(CNC(=O)N[C@@H](CC(C)C)C(=O)O)c1	63*	-1	15	i	-7	-7
